Growth data for 14 compounds are collected here from PubChem BioAssay (NCI).

Compounds without any hit were thinned out: in the full panel of roughly 83,000, 20% have a hit.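 96-well plates, one dose, 48 hours. Percent growth reported; active if below 10.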 Unmarked numbers belong to inactive results. Activity calls are given as the source filed them.

Common to all, as to assay: NCI-60 one-dose screen, 48 h (100 = growth as untreated, 0 = no growth, -100 = all killed)
Conditions in all cases: 10 µM unless noted

The subject of assay [1] is SK-MEL-2 melanoma.
Assay [2] has as its system EKVX NSCLC.
Assay [3] concerns SN12C renal.
Assay [4] concerns UO-31 renal.
In assay [5] the test system is TK-10 renal.
For assay [6], the system named is ACHN renal.
The subject of assay [7] is A498 renal.
Assay [8] concerns CCRF-CEM leukemia.
The subject of assay [9] is MOLT-4 leukemia.
Assay [10] has as its system CAKI-1 renal.

On to `C=C1C(=O)O[C@H]2[C@H]1CC/C(COC(=O)NCc1c[nH]c3ccccc13)=C\CC[C@@]1(C)O[C@@H]21`, for which the growth is 70.5% in [1]; 84.2% in assay [2]; 44.4% in [3]; -62.7% (active) in [4]; 34.3% in assay [5]; -36.2% (active) in assay [6]. In addition, the growth in assay [7] was 102%; in assay [8], 7.29% (active); in assay [9] it was 1.16% (active).
Regarding `N#CC1=C(N)Oc2c(c(N)nn2-c2ccccc2)C1c1ccc(Cl)cc1Cl` (stereo not drawn), the growth in [1] is 101%; in [2] it was 91.2%; in assay [3], 99.5%; in assay [4] it was 73.8%; in assay [5], 123%; in assay [10] it was 90.1%. Also, the growth in assay [7] was 90.7%; in [8], 95.6%; in assay [9], 88.3%.
`CC1(C)[C@@H](O)CC[C@]2(C)[C@H]3CC[C@@H]4[C@H]5[C@H](C(=O)/C=C/c6ccc(C(F)(F)F)cc6)CC[C@]5(CO)CC[C@@]4(C)[C@]3(C)CC[C@@H]12`: the growth was 83.7% in [1]; 71.2% in assay [2]; 58.8% in assay [3]; 46.7% in [4]; 105% in assay [5]; 47.4% in assay [10]. Moreover, the values for the growth in assay [7], in [8] and in [9] were -1.48% (active), 28.4% and 14%, respectively.
Turning to `C=C(C)[C@@H]1CC[C@]2(C(=O)N3CCCNCC3)CC[C@]3(C)[C@H](CC[C@@H]4[C@@]5(C)CCC(=O)C(C)(C)[C@@H]5CC[C@]43C)[C@@H]12`, the growth in assay [1] was 118%; in assay [2], 98.3%; in assay [3], 84%; in assay [4], 85.5%; in assay [5], 127%; in assay [10], 67.8%. The results for the growth in assay [7] and in [8] were 89.5% and 84.2%, respectively.
Regarding `COC(=O)[C@]12CC[C@@H](C)[C@H](C)[C@@H]1C1=CC[C@@H]3[C@@]4(C)C[C@@H](OC(C)=O)[C@H](O)[C@@](C)(COC(C)=O)[C@@H]4[C@H](O)C[C@@]3(C)[C@]1(C)CC2`, the growth in assay [1] was -73.6% (active); in assay [2], -88.8% (active); in [3], -69.9% (active); in [4], -81.6% (active); in [5], -86.5% (active); in assay [10], -88.2% (active). Moreover, the growth in assay [7] was -94.4% (active); in assay [8], -54.3% (active); in assay [9], -34.3% (active).
In the case of `CC/C=C\C[C@H]1CC=C2C(=O)C=C[C@@H]2CC=CCCCC(=O)O[C@@H](CCCCC)CC=C2C(=O)C=C[C@@H]2CC=CCCCC(=O)O[C@@H](CCCCC)CC=C2C(=O)C=C[C@@H]2CC=CCCCC(=O)O[C@@H](CCCCC)CC=C2C(=O)C=C[C@@H]2CC=CCCCC(=O)O1`, the growth is -5.92% [7.9 µM] (active) in assay [1]; 63.7% [7.9 µM] in assay [2]; -10.5% [7.9 µM] (active) in assay [3]; 9.76% [7.9 µM] (active) in [4]; 57.5% [7.9 µM] in assay [5]; 19.6% [7.9 µM] in assay [6]. Moreover, the growth in [7] was 73.1% [7.9 µM]; in [8] it was 9.35% [7.9 µM] (active); in assay [9], 4.01% [7.9 µM] (active).
Turning to `COc1ccc2c(c1)c(-c1nc(-c3c[nH]c4ncccc34)cs1)cn2CCCN1CCCCC1`, the growth in [1] is 73.6%; in assay [2], 51.2%; in [3], 58%; in assay [4], 36.5%; in assay [5] it was 77.5%; in assay [6], 22.3%. For the same compound, the growth was 66.1% in [7] and -18.9% (active) in assay [9].
In the case of `O=C1C(=O)c2ccccc2C(O)=C1CCCc1ccc(C2CCCCC2)cc1`, the growth was 104% in assay [1]; 60.2% in assay [2]; 43.2% in assay [3]; 75.9% in assay [4]; 52.5% in [5]; 19.7% in assay [10]. The growth was 56.7% in assay [7], 9.07% (active) in [8] and 29.2% in [9].
On to `Cc1cc(N(CCCNc2ccnc3cc(Cl)ccc23)Cc2ccco2)nc(N2CCN(C)CC2)n1`, for which the growth in assay [1] was 70.7%; in assay [2], 66.1%; in assay [3] it was 50.5%; in [4], 47.5%; in assay [5] it was 117%; in assay [6], 18.6%. Further, the figures for the growth in assay [7], in [8] and in [9] were 72.2%, 43.4% and 37.6%, respectively.
For the compound `CCNCCCn1c2c(c3ccc([N+](=O)[O-])cc3c1=O)C(=O)c1cc(OC)cnc1-2`, the growth in assay [1] is -27.8% (active); in assay [2] it was 8.7% (active); in assay [3] it was 1.09% (active); in assay [4], -85.1% (active); in assay [5], -27.6% (active); in assay [10], -58.5% (active). Besides, the growth in [7] is -89.2% (active); in assay [8] it was 3.93% (active); in assay [9] it was -4.26% (active).
Turning to `Cc1ccc(N(CC(=O)Nc2ccc(S(=O)(=O)N3CCC(N4CCCC4)CC3)cc2)S(=O)(=O)c2ccc(Cl)cc2)cc1`, the growth in assay [1] is 91.9%; in assay [2] it was 70.1%; in assay [3] it was -35.7% (active); in assay [4] it was 38.1%; in assay [5] it was 112%; in assay [10], 18.2%. Besides, the growth in [7] was 65.6%; in assay [8], 3.02% (active).
For the compound `O=C(NO)c1ccc(Cn2c(=O)n(-c3ccccc3)c(=O)c3ccccc32)cc1`, the growth in assay [1] is 5.92% (active); in assay [2], 21.6%; in assay [3], 44.1%; in assay [4], 50.5%; in assay [6], 55.7%; in assay [10], 56.9%. Moreover, the figures for the growth in assay [7], in [8] and in assay [9] were -10.7% (active), 2% (active) and -2.07% (active), respectively.
Turning to `CN(C)c1ccc(N=C2C=CC(=O)C=C2)cc1`, the growth was 97.1% in assay [1]; 75.3% in [2]; 92% in assay [3]; 73.7% in assay [4]; 69.3% in [6]; 81% in assay [10]. For the same compound, the growth in assay [7] is 93.1%; in [8] it was 75.5%; in assay [9] it was 51.3%.
On to `COc1ccc(C2=NN(c3nc(-c4ccc(OC)cc4)c(C#N)c(=O)n3C)C(=O)CC2)cc1`, for which the growth was 98.4% in assay [1]; 107% in assay [2]; 88.8% in assay [3]; 85.9% in assay [4]; 101% in [6]; 96% in assay [10]. In addition, the growth in assay [7] is 116%; in assay [8] it was 91%; in [9] it was 96.6%.
